Screening data deposited in PubChem by National Center for Advancing Translational Sciences (NCATS).
KDM5B inh: inhibitors of human KDM5B histone demethylase | Q9UGL1 | KDM5B demethylase, FDH-coupled NADH fluorescence (FDH is formaldehyde dehydrogenase) | Potency, µM (series often up to 57.7 µM), actives largely listed as inhibitors | 2.6% of 220,000 active | AID 1347165; active = well fitted inhibition curve with a large enough effect; also: 0% is about no effect; nearly all actives have a fitted effect of over 70% in size
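Here, H3K4me3 peptide (12.5 µM in substrate mix) is demethylated by KDM5BΔAP, 200 nM final, after 10 min compound exposure. Formaldehyde product is coupled through FDH (0.25 U/mL in mix) to NADH fluorescence; 30-min ΔRFU feeds dose-response curves.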
Active calls of the source: *. This excerpt belongs to a sample that is enriched for hits. Potency is read from the fitted curve at half-maximal effect.

How did CC(=O)c1c(C)[nH]c(C(=O)COc2ccc(F)c(Cl)c2)c1C do in these assays?
KDM5B inh: inactive

What do the screens show for `Cc1cccc(NC(=O)N2C[C@@H](F)C[C@H]2C(=O)N2CCc3ccccc3C2)c1C`?
KDM5B inh: inactive

Results for COCCNc1ncc(-c2ccc([S+](C)(=O)[O-])cc2)c2c1OCC2 ?
KDM5B inh: 31.6µM*

What do the screens show for `Cc1ccc(CNC(=O)C2CCCN2C(=O)OC(C)(C)C)cc1F` (stereo not given)?
KDM5B inh: inactive

Results for Cc1ccccc1-c1cnc2n[nH]c(-c3ccc4c(c3)OCO4)c2n1 ?
KDM5B inh: inactive

Results for FC(F)(F)c1ccc(NC(=S)NC2CC2)cc1 ?
KDM5B inh: inactive

How did O=C(NC1CCCCCC1)c1csc(N2CCN(c3ccccc3)CC2)n1 do in these assays?
KDM5B inh: inactive

What do the screens show for `COc1ccc(NC(=O)N2CCc3c(nc4cc(-c5ccccc5)[nH]n4c3=O)C2)c(C)c1`?
KDM5B inh: 20µM*

Results for COCCO[C@H]1C(=O)N(C2CCN(C(=O)COc3ccccc3)CC2)[C@H]1c1ccncc1 ?
KDM5B inh: inactive

Results for CCCCN1C(=O)C(CC(=O)Nc2ccc(F)c(F)c2)n2c1nc1ccccc12 (stereo not given) ?
KDM5B inh: inactive

What do the screens show for `COc1ccc(C(C)C)cc1CN1CCCC(CNC(C)=O)C1` (stereo not given)?
KDM5B inh: inactive

How did O=C1NC2(CCCN(Cc3ccc(C(F)(F)F)cc3)C2)Oc2ccccc21 (stereo not given) do in these assays?
KDM5B inh: inactive

How did CC(C)C(=O)N1CCC(C(=O)Nc2cccc(OCC3CCCO3)c2)CC1 (stereo not given) do in these assays?
KDM5B inh: inactive

How did C=CCNC(=O)c1cc2cccnn2n1 do in these assays?
KDM5B inh: 31.6µM*

What do the screens show for `Cc1nn(CC(=O)NCCOc2ccccc2)c(=O)c2ccccc12`?
KDM5B inh: inactive

How did COc1ccc(C(C)=O)cc1COC(=O)c1ccc(C#N)cc1 do in these assays?
KDM5B inh: inactive

Results for COC[C@@H]1CN(c2ncccn2)C[C@H]1C(=O)N1CCOCC1 ?
KDM5B inh: 25.1µM*

Results for COc1cccc(N2CCN(C(=O)Cc3ccc(N4CCCC4=O)cc3)CC2)c1 ?
KDM5B inh: inactive

How did O=C(O)c1ccc(CC2CCN(C(=O)c3cccc(Cn4cccn4)c3)C2)cc1 (stereo not given) do in these assays?
KDM5B inh: inactive

What do the screens show for `O=C(NC1CCCN(c2cc(-c3ccccc3)[nH]n2)C1)c1cccc(F)c1` (stereo not given)?
KDM5B inh: inactive

How did O=C(COC(=O)c1ccc2ccccc2n1)c1cccc(Cl)c1 do in these assays?
KDM5B inh: inactive

What do the screens show for `O=C(Nc1ncc(-c2cccc(F)c2)c2c1OCC2)c1ccncc1`?
KDM5B inh: inactive

How did CCOc1cccc(CC(=O)N2CCc3c([nH]c4ccccc34)C2c2ccc(C)cc2)c1OCC (stereo not given) do in these assays?
KDM5B inh: inactive

Results for COc1ccc(-c2c(C(=O)O)sc3c2NC(=O)CC32C(=O)N(C)c3cc(F)ccc32)cc1 (stereo not given) ?
KDM5B inh: inactive

What do the screens show for `Cn1nc(C(=O)NCC(=O)N2CCCCCNC(=O)CC2c2ccccc2)c2ccccc21` (stereo not given)?
KDM5B inh: 28.2µM*

Results for Cc1cccc(NC(=S)NCC2(C)CC(NC(=S)Nc3cccc(C)c3)CC(C)(C)C2)c1 (stereo not given) ?
KDM5B inh: inactive

What do the screens show for `O=C(NCc1ccccn1)c1ccc(Cn2ccn3nc4c(c3c2=O)CCCC4)cc1`?
KDM5B inh: inactive

What do the screens show for `O=C1c2cccn2CC(CNS(=O)(=O)c2ccccc2)N1Cc1ccccc1` (stereo not given)?
KDM5B inh: inactive

How did COCCNc1ncccc1-c1noc([C@@H]2CCCN2C2CCN(C(C)=O)CC2)n1 do in these assays?
KDM5B inh: 35.5µM*

Results for COc1ccc(CC(=O)NC2CCN(c3cn[nH]c(=O)c3)CC2)cc1 ?
KDM5B inh: inactive

What do the screens show for `CN(C(=O)c1ccc2nc(-c3ccc(F)cc3)cn2c1)C1CCOCC1`?
KDM5B inh: 22.4µM*

What do the screens show for `CN(C)c1cc(=O)c2ccnc(-c3ccccc3F)c2o1`?
KDM5B inh: inactive

What do the screens show for `Cc1ccc(-c2nc(CSc3nnc(NC(C)(C)C)s3)co2)cc1`?
KDM5B inh: inactive

How did Cc1ccc(CNC(=O)N2CCCC(C(F)(F)F)C2)cc1 (stereo not given) do in these assays?
KDM5B inh: inactive

Results for CC(C)CNc1ccc2c(n1)C(C)(C(=O)NC1CCC(O)CC1)CN(Cc1ccccc1)C2 (stereo not given) ?
KDM5B inh: inactive

How did NC1CCCN(Cc2cc(F)ccc2-n2cccn2)CC1 (stereo not given) do in these assays?
KDM5B inh: inactive

How did CCNC(=O)NC(=O)CN(Cc1ccccc1)c1ccccc1 do in these assays?
KDM5B inh: inactive

What do the screens show for `Cc1cc(Br)cc2c(C(=O)NC3CCCCC3)cc(-c3ccccc3)nc12`?
KDM5B inh: inactive
